High-throughput results from PubChem BioAssay.
STAT3 binder – binds human STAT3 on microarray; calls only; AID 624138; 0.2% of 17,000 active; P40763; Small molecule microarray, His-STAT3 binding, anti-His fluorescence;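 active = compounds whose four printed spots each show fluorescence over background unusually high for their array block, chance value under 7%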
Myc binder – c-Myc (human) binding | P01106 | small molecule microarray, His-c-Myc binding, anti-His fluorescence | calls only | 1.5% of 17,000 active | AID 624141;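 active = spot fluorescence over background with P-value below 7% in all four replicate spots, showing protein binding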;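 note: score is binary with 100 for all four spots passing and 0 otherwise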
mut p53 react – re-activators of the mutant p53 pathway; AID 624151; activation, % at 9.98 µM; SW480 PUMA-promoter luciferase, p53 mutant reactivation; 1.5% of 28,000 active; in the data active = activation above about 52%
NFkB binder – binds human NF-kappa-B p105 on microarray; 1.3% of 17,000 active; AID 624139; calls only; Small molecule microarray, anti-His fluorescence binding; P19838;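 active = spot fluorescence over background significantly raised, with a chance value under 7% in all four replicate spots of the compound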;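 note: probe protein is his-tagged human p50 processed subunit at 1 µg/ml; raw spot fluorescence signals with no normalization applied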
Target sequence (P19838 1-433 limits assumed): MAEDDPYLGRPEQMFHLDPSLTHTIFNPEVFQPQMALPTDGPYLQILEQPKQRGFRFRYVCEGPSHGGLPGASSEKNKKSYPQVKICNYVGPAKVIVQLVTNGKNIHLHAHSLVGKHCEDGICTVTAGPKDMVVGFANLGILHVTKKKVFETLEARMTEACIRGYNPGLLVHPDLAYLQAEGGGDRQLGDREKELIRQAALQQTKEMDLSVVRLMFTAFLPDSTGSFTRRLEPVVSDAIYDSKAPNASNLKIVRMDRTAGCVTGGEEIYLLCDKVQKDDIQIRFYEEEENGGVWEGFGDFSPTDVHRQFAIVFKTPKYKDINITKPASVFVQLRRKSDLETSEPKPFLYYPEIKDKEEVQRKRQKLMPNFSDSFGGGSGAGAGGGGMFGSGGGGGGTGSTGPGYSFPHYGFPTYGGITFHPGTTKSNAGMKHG
p53 mut binder – binds human mutant p53 on microarray | calls only | 0.4% of 17,000 active | small molecule microarray binding, anti-GST fluorescence;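 active = compounds whose four printed spots each glow above background more than chance allows, each with a p-value under 7%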
Active calls of the source: *; i = inactive; . = no result given; + = active, no number. Hits are enriched below; roughly 2.6% of the tested compounds scored in any of these assays.

SMILES | STAT3 binder | Myc binder | mut p53 react | NFkB binder | p53 mut binder
Cc1ccc(S(=O)(=O)NCCC(=O)Oc2ccc3c(=O)c(-c4ccc(F)cc4)coc3c2)cc1 | i | i | 105* | i | i
[N-]=[N+]=NCc1ccccc1C[C@@]1(C(=O)N2CCOCC2)N=C(c2ccc(OCCCO)cc2)O[C@@H]1c1ccccc1 | i | i | . | i | i
C[C@@H]1CN([C@H](C)CO)C(=O)Cc2cc(NC(=O)Nc3ccc(C(F)(F)F)cc3)ccc2O[C@@H]1CN(C)Cc1ccncc1 | i | + | -42 | + | i
Cc1cc2nc(Sc3c([N+](=O)[O-])nc(C)n3Cc3ccccc3)[nH]c2cc1C | . | . | 77* | . | .
COc1cccc(NC(=O)/C=C/c2ccc(Cl)cc2)c1 | i | i | 94* | i | i
C[C@H](CO)N1C[C@H](C)[C@H](CN(C)S(=O)(=O)c2cn(C)cn2)Oc2c(NC(=O)Nc3cccc4ccccc34)cccc2C1=O | i | i | -3 | i | i
Cc1nnc(SCC(=O)Nc2cccc(C)c2C)s1 | . | . | 1 | . | .
C[C@H]1CCCCO[C@@H](CN(C)C)[C@@H](C)CN([C@@H](C)CO)C(=O)c2cc(NC(=O)c3ccncc3)ccc2O1 | i | i | -6 | i | i
Cc1ccc(C)c(NC(=O)CN(c2cccc(F)c2)S(C)(=O)=O)c1 | . | . | 64* | . | .
Cc1cc(Oc2nc3cc(Cl)ccc3s2)c2cc(Cl)ccc2n1 | . | . | -3 | . | .
COc1cccc(OCC(=O)Nc2cccc(-c3nnc(-c4ccccc4)o3)c2)c1 | . | . | 101* | . | .
COc1ccc(OCC(=O)Nc2sc3c(c2C#N)CCC3)cc1 | i | i | 94* | i | i
CCOc1ccc(NC(=O)CSc2ncccn2)cc1 | . | . | 54* | . | .
C[C@@H]1CN([C@H](C)CO)C(=O)c2cc(/C=C/c3ccccc3)cnc2O[C@@H]1CN(C)Cc1cccc(C(=O)O)c1 | . | . | 12 | . | .
CC(C)CC(C(=O)Oc1ccc([N+](=O)[O-])cc1)N1C(=O)c2ccccc2C1=O (stereo unspecified) | . | . | -13 | . | .
Cc1nnc(SCc2nc(N)nc(Nc3ccccc3)n2)s1 | i | i | 23 | i | i
Cc1ccc(Cl)cc1N(CC(=O)O)S(C)(=O)=O | i | + | -5 | + | i
C[C@H](CO)N1C[C@H](C)[C@@H](CN(C)S(=O)(=O)c2ccc(F)cc2)OCCCC[C@H](C)Oc2ccc(NC(=O)Nc3ccc(F)cc3)cc2C1=O | i | i | . | i | i
